Bioassay records from PubChem BioAssay.
POLB inh: qHTS Assay for Inhibitors of DNA Polymerase Beta; P06746; Pol beta primer extension/strand displacement, fluorescence kinetic; Potency, µM (doses to about 114 µM), for the others: top-dose activity change, negative = inhibition, actives largely listed as inhibitors; 340,000 compounds, 1.3% hits; AID 485314, 2010; also: % is scaled to controls: 0 for no effect and ±100 for the full control effect
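Pol beta (10 nM) was preincubated with compound for 15 min at room temperature. The reaction was then started with 50 nM substrate and read immediately and after a further 10 min at room temperature.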
POLK inh: qHTS for Inhibitors of Polymerase Kappa; DNA polymerase kappa (Homo sapiens), Q9UBT6; purified Pol kappa, fluorescent DNA synthesis assay, 10 min; Potency, µM (highest dose often 107 µM), for the others: top-dose activity, negative = inhibition, usual class: inhibitors; 400,000 compounds, 0.53% hits; also: % is scaled to controls: 0 for no effect and ±100 for the full control effect
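Inhibition of 10 nM Pol kappa is measured by a fluorescent read-out at 0 and 10 min following addition of 50 nM substrate (final), with a 15-min room-temperature compound preincubation.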
Pol iota inh: qHTS for Inhibitors of Polymerase Iota. DNA polymerase iota (Homo sapiens), Q9UNA4. Pol iota fluorescent replication assay, 10 min. Potency, µM (highest dose often 115 µM), for the others: at the top dose activity, negative = inhibition, hits mostly inhibitors. 390,000 compounds, 1% hits
Target sequence (Q9UNA4 whole entry, looked up): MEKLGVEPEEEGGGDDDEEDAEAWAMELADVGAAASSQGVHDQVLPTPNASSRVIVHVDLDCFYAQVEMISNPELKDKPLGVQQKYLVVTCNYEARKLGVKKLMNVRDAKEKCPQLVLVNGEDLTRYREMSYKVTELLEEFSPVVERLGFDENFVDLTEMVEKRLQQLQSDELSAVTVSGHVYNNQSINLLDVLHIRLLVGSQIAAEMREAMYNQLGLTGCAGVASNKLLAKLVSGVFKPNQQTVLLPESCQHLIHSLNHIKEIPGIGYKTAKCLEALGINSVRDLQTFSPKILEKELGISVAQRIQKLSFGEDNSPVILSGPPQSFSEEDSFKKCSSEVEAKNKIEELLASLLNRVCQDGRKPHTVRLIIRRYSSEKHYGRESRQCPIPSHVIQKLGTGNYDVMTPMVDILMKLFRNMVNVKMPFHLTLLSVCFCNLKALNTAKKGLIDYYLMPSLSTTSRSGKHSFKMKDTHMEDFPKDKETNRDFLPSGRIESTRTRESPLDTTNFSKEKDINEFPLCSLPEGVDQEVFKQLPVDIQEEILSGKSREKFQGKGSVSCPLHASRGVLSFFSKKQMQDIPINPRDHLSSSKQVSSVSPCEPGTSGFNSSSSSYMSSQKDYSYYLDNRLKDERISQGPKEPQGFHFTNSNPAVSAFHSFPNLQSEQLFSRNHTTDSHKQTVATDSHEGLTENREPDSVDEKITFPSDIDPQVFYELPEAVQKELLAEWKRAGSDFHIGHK
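Fluorescent replication assay read twice, at 0 min and 10 min after adding 50 nM (final) substrate. Enzyme (10 nM) and compounds were first incubated 15 min at room temperature; enzyme-free buffer wells were negative controls.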
POLH inh: qHTS for Inhibitors of Polymerase Eta; recombinant Pol eta, fluorescent DNA replication assay; Potency, µM (titrated, usually from 114 µM), without a hit: at the top dose activity change, negative = inhibition, actives largely listed as inhibitors; 390,000 compounds, 1.2% hits; AID 588591, 2011; also: % is scaled to controls: 0 for no effect and ±100 for the full control effect
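Pol eta at 10 nM preincubated with compounds 15 min at room temperature; reaction started with fluorescent substrate (50 nM final) and read kinetically at 0 and 10 min.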
TDP1 inh: qHTS Assay for Inhibitors of Tyrosyl-DNA Phosphodiesterase (TDP1); Tyrosyl-DNA phosphodiesterase 1 (Homo sapiens), Q9NUW8; recombinant TDP1, AlphaScreen DNA substrate cleavage; Potency, µM (doses to about 130 µM), for inactives: at the highest dose activity change, negative = inhibition, usual class: inhibitors; 350,000 compounds, 0.28% hits; also: % is scaled to controls: 0 for no effect and ±100 for the full control effect; nearly all actives have a fitted effect of over 40% in size
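AlphaScreen read-out: signal falls as enzyme removes the 3' tyrosine-FITC from a 5'-biotinylated DNA oligo (15 nM, 5 min, RT). Enzyme was E. coli-made recombinant Tdp1 at 1 nM, exposed to compound for 15 min beforehand; beads 10 ug/ml, 10 min.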
FEN1 inh: qHTS Assay for the Inhibitors of Human Flap endonuclease 1 (FEN1); Potency, µM (doses to about 114 µM), for inactives: at the top dose activity change, negative = inhibition, hits mostly inhibitors; AID 588795, 2011; Recombinant FEN1 flap cleavage, fluorescence, 15 min; 390,000 compounds, 0.35% hits; P39748; also: % is scaled to controls: 0 for no effect and ±100 for the full control effect; nearly all actives have a fitted effect of over 65% in size
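Steps: FEN1 (10 nM) dispensed; compound added by pin tool; 15 min at room temperature; substrate added to 50 nM final; reads at 0 min and 15 min; data normalized and fitted (four-parameter Hill).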
* = called active by the depositor; ? = inconclusive; . = no result shown; ! = a repeat was not active; [ ] = remark or other dose. The list is not random: actives were taken first. Their share in the collection is about 2.4%. Calls follow the shape of the dose curve; as a rule, active = well fitted curve in the direction sought with a large enough effect; inconclusive = small, poorly fitted or top-dose-only effect, or another doubt; inactive = no such curve, though single readings can be large; an effect the other way counts as inactive or inconclusive. Potency is read from the fitted curve at half-maximal effect.

SMILES	POLB inh	POLK inh	Pol iota inh	POLH inh	TDP1 inh	FEN1 inh
COc1cc(C2Nc3ccc4ncccc4c3C3=C2C(=O)CCC3)cc(OC)c1O (stereo unspecified)	-6%	-11%	31%	?	0%	-18%
O=C(COC(=O)c1cc(NS(=O)(=O)c2cccs2)ccc1O)Nc1ccc(F)c(F)c1F	-1%	-6%	104%	-21%	1%	-10%
CN(C)S(=O)(=O)c1cccc(C(=O)OCC(=O)Nc2sccc2C(N)=O)c1	9%	?	?	20µM*	1%	-13%
C=CCn1c(SCc2cc(=O)n3ccsc3n2)nc2sc(C)c(C)c2c1=O	50µM*	-42%	32µM*	?	7%	6%
Nc1cc([N+](=O)[O-])ccc1Nc1ccccc1	-1%	-7%	30%	-4%	7%	-17%
CCc1ccc(NC(=O)CN2CCN(Cc3ccccc3)S2(=O)=O)cc1	8%	-12%[60.1 µM]	29%	-16%	6%	-1%
CNc1cc(-c2ccccc2C(F)(F)F)ncn1	.	2%[60.1 µM]	.	.	.	.
Cc1ccc2nc(Nc3ccc(F)cc3)c3nncn3c2c1	32µM*	3%	6%	-17%	.	15%
O=C1CCCC2=C1C1O[C@](c3ccsc3)(Cc3c1ccc1ccccc31)O2	4µM*	.	.	.	.	.
O=C(COC(=O)c1cn(-c2ccccc2)nc1-c1ccccc1)Nc1ncc(Cl)cc1Cl	?	?	?	35µM*	.	9%
CN1CCN(C(=O)c2ccc3c(c2)N(Cc2ccc(C(F)(F)F)cc2)C(=O)c2ccccc2S3)CC1	-16%	-18%	?	-20%	2%	0%
Cc1ccc(OCc2cc(=O)n3c(-c4ccccc4)csc3n2)cc1	20µM*	?	56µM*	?	4%	1%
CC(C)N(Cc1ccccc1)C(C)C (tested in a mixture with another compound)	.	17%[60.1 µM]	.	.	11%	.
O=C1NN(c2ccccc2)C(=O)/C1=C/c1coc2ccccc2c1=O	-21%	?	?	?	0%	0%
CCOc1ccc(N2CSC3=C(C#N)C(c4ccco4)CC(=O)N3C2)cc1 (stereo unspecified)	25µM*	0%	13%	1%	.	-4%
COC(=O)[C@@H]1C[C@@]2(Br)c3ccccc3N(S(=O)(=O)c3ccccc3)[C@H]2N1C(=O)OC	.	-1%	89µM*	-17%	.	-4%
CCc1cccc(NC(=O)C2CCCN(S(=O)(=O)c3cccs3)C2)c1 (stereo unspecified)	37%	-29%	79µM*!	-16%	9%	?
Cc1ccc(C)c(Nc2nc(NCc3ccco3)nc3nccnc23)c1	.	7%	36%	.	-16%	-5%
NC(=O)CC(NC(=O)Cc1cccc2ccccc12)c1ccc(NC2CCCCCC2)c([N+](=O)[O-])c1 (stereo unspecified)	22%	-8%	?	0%	5%	-5%
Cc1ccc(CNC(=O)CCCc2nnc3n(CC(C)C)c(=O)c4sccc4n23)cc1	2%	2%	3%	-1%	3%	2%
O=C(Nc1cccc(S(=O)(=O)N2CCOCC2)c1)c1c2c(nc3ccccc13)CCC2	10µM*	-38%	45µM*	?	-2%	-5%
Cc1c(C(=O)OCc2ccccc2)[nH]c2c1C(=O)CC(c1ccco1)C2 (stereo unspecified)	11µM*	?	-93%	22µM*	?	?
COc1ncc2nc(-c3ccc(F)cc3)c(=O)n(CCC#N)c2n1	.	2%[60.1 µM]	.	.	.	.
NC(=O)C(CC(=O)O)NC(=O)[C@@H]1CCCCNc2c(I)cc([N+](=O)[O-])cc2C(=O)N[C@@H](CO)C(=O)NCC(=O)N1 (stereo partly specified)	35µM*	.	.	.	-4%	.
CC(C)(C)NC(=O)C1CC(=O)N(CCc2ccc(F)cc2)C1 (stereo unspecified)	21%	-11%	111%	-13%	.	4%
